Compound activity deposited in PubChem by Broad Institute.
Wnt act = Wnt/beta-catenin pathway activators, primary screen, cell-based, plate reader, single point; Wnt/beta-catenin reporter cell assay, activator; activation, % at 9.35 µM; actives 1.2% (n = 300,000); in the data active = activation above about 30%, passing the limit was not always enough; inconclusive = no clear call, values can overlap the other calls;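 note: 0% = neutral control wells and 100% = positive control wells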
esBAF inh = Bmi1 luciferase reporter increase in mESCs, primary screen, esBAF inhibitor project, mouse ES cells, Bmi1 luciferase knock-in, single point. 24 h; 100% = twice the neutral-well signal. reporter increase, % at 12.5 µM. actives 2% (n = 350,000); in the data active = activation above about 40%; inconclusive = no clear call, values can overlap the other calls;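 note: 0% = median of the plate's neutral control wells and 100% = double that signal; a rise in the Bmi1 reporter signal indicates esBAF inhibition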
MITF act = activators of MITF-driven TRPM1 promoter reporter, primary screen, cell-based, SK-MEL-5, luciferase, single point | SK-MEL-5 TRPM1-promoter luciferase, 24 h; % of positive control, neutral wells = 0 | actives 0.75% (n = 300,000) | activation, % at 12.5 µM | AID 588334, 2011;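 active = mean activation of at least 80% with every replicate also reaching 80%; inconclusive = mean reaches 80% but some replicate falls short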;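 note: 0% = neutral control wells and 100% = parthenolide positive control wells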
Statin myotox sup = suppressors of statin myotoxicity in C2C12 myotubes, primary screen, cell-based, single point, plate reader; rescue of ATP level, % at 7.49 µM; actives 0.78% (n = 330,000); C2C12 myotubes + simvastatin, ATP luminescence, 48 h; scaled: DMSO 0, geranylgeraniol control 100;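 active = mean ATP rescue above about 67%, or every replicate alone reaching that limit, limit read from the data, passing the limit was not always enough; inconclusive = no clear call, values can overlap the other calls; inactive = mean under the limit and some replicate under it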;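 note: myotubes were challenged with 10 µM simvastatin during compound exposure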
* marks the source's active call; other numbers are inactive results; ? = inconclusive; . = no result shown. Compounds with a hit are over-represented: about 3% of the library has one in this group of screens.

SMILES	Wnt act	esBAF inh	MITF act	Statin myotox sup
COc1ccc(S(=O)(=O)N(C)C[C@@H]2OCCCC[C@H](C)Oc3ccc(NC(=O)c4ccccc4)cc3C(=O)N([C@H](C)CO)C[C@H]2C)cc1	.	-0.6	.	.
CCCNC(=O)C[C@H]1CC[C@@H]2[C@H](COC[C@H](O)CN2Cc2ccc(Cl)c(Cl)c2)O1	.	-1.8	.	12.6
CCOC(=O)c1sc(NC(=O)c2ccc(Br)o2)cc1C	.	90.6*	94.3*	-112.6
C[C@H]1CN([C@@H](C)CO)C(=O)c2cc(NC(=O)Cc3ccccc3)ccc2O[C@@H]1CN(C)S(=O)(=O)c1cccs1	.	-4.1	.	97.7*
Clc1ccc(-c2cnc3ccccc3n2)cc1	.	.	45.5	.
CCCN1[C@H](C(=O)NC2CCC2)[C@@H](CO)[C@@H]2Cn3c(ccc(-c4cccnc4)c3=O)[C@@H]21	.	2.1	.	9.5
C[C@@H]1CCCCO[C@@H](CN(C)S(=O)(=O)c2ccccc2)[C@@H](C)CN([C@@H](C)CO)C(=O)c2cc(NC(=O)CCC(F)(F)F)ccc2O1	.	8.4	.	.
COc1ccc(NC(=S)Nc2cc(C)[nH]n2)cc1Cl	25.8	23.6	58.8	-57.1
CSc1nc2ccc(NC(=O)c3ccc(F)c(F)c3)cc2s1	51.2*	.	70.2	.
C[C@@H]1CN([C@H](C)CO)C(=O)c2cc(NC(=O)CCCN(C)C)ccc2O[C@@H](C)CCCCO[C@@H]1CN(C)Cc1ccccc1	.	0.3	.	-21.3
C=CCn1c(SCC(=O)NC(N)=O)nnc1-c1cc2c(s1)CCC(CC)C2 (centres undefined)	-2.8	.	-6.7	.
COc1ccc(NC2=Nc3ccccc3CC2)cc1	39.5*	8.9	91.1*	-6.0
COc1ccc(N2C(=O)c3ccccc3NC23CCCCC3)cc1	27.9	-23.6	99.1*	-15.9
CC(=O)Nc1ccc2c(c1)ncn2C	-3.5	.	.	.
O=C(Nc1ccccc1)C1=C[C@@H](c2ccc(Br)cc2)C[C@@H](OCCCCO)O1	23.1	57.4*	72.2	-16.1
CCC(=O)Nc1ccc2c(c1)OC[C@@H](C)N(C(=O)COC)C[C@@H](C)[C@H](OC)CN(C)C2=O	.	-2.6	.	12.9
CCCc1cc(C(=O)NCCc2ccccc2)no1	28.8	50.4*	.	1.7
O=C(Nc1ccc(Cl)cc1)Nc1ccccc1C(=O)NCc1ccco1	40.2*	17.7	25.4	-27.7
Cc1ccc2sc(-c3ccc(NC(=O)CCN4C(=O)c5ccccc5C4=O)cc3)nc2c1	73.1*	.	.	.
CC1=C/C(=C\c2ccc(Br)o2)C(=O)O1	-4.2	.	-5.3	.
COc1ccc(/C=C(\CC(=O)O)c2nc3ccccc3o2)cc1	5.0	69.4*	60.6	-1.8
CSc1nc2ccc(NC(=O)c3cccs3)cc2s1	20.0	77.7*	89.6*	-1.2
O=C(Nc1ccc2c(c1)OCO2)N[C@@H]1CC[C@H](CCNC(=O)C2CC2)O[C@H]1CO	.	15.9	.	7.1
O=C(C[C@@H]1CC[C@H]2[C@@H](COC[C@@H](O)CN2Cc2cccc(Cl)c2)O1)N1CCOCC1	.	-0.6	.	1.7
CCOc1ccc2nc(N3CCCC(C(=O)N4CCN(CC)CC4)C3)sc2c1 (centres undefined)	3.7	39.2	8.9	116.3*
SMILES	Wnt act	esBAF inh	MITF act	Statin myotox sup
COc1ccccc1-c1cc(C(=O)NCCc2ccccc2)no1	26.6	60.2*	.	-46.6
COc1ccc(-c2cc3nc(C)c(C)c(N4CCN(C(=O)c5ccoc5)CC4)n3n2)cc1	-4.6	3.7	.	-3.8
Cc1cc(NC(=O)CC2CCCC2)ccc1Br	12.9	65.3*	63.3	0.3
O=C(CCN1C(=O)C2CCCCC2C1=O)Nc1nc2c(F)cc(F)cc2s1 (centres undefined)	41.3*	?	89.7*	-1.7
CC(C)CC#Cc1cnc2c(c1)C(=O)N([C@H](C)CO)C[C@H](C)[C@@H](CN(C)Cc1cccc(F)c1)O2	.	-12.7	.	36.2
CN(C(=O)c1ccc(N2CCCCC2)c([N+](=O)[O-])c1)C1CCS(=O)(=O)C1 (centres undefined)	9.1	.	5.7	108.2*
O=C(Nc1ccccn1)c1ccc(Cl)c(S(=O)(=O)N2CCCC2)c1	2.8	56.4*	41.4	-16.1
N#C[C@@H]1[C@H](c2ccc(-c3cccnc3)cc2)[C@H](CO)N1C(=O)C1CCOCC1	.	2.1	.	-13.4
C=CCOC(=O)/C(=C\c1cccc2ccccc12)NC(=O)c1ccccc1	.	55.8*	26.1	6.5
Cc1ccc(NC(=O)CSCC(=O)NCc2ccco2)cc1	-1.1	-2.3	-6.1	-0.1
COc1ccc(S(=O)(=O)N2C[C@@H](O)COC[C@H]3O[C@H](CC(=O)NCc4ccc(Cl)c(Cl)c4)CC[C@@H]32)cc1	.	-1.5	.	4.6
CC(C)(C)c1ccc2c(c1)C(=O)c1ccccc1C2=O	?	-5.9	-6.1	-4.9
COc1ccc(C2Nc3ccccc3C(=O)N2c2ccc(C)cc2)cc1Cn1nc(C)c([N+](=O)[O-])c1C (centres undefined)	15.9	86.0*	89.5*	-17.5
c1ccc(-c2cc(-c3ccccc3)on2)cc1	41.5*	.	78.9	.
CC1CCCCC1NC(=O)c1ccc2c(c1)OCCO2 (centres undefined)	29.2	33.0	44.7	1.1
Cc1ccc(S(=O)(=O)N[C@H]2CC[C@@H](CCn3cc(-c4cccnc4)nn3)O[C@H]2CO)cc1	.	6.8	.	-0.7
Cc1cc(C(=O)Nc2cccc3ccccc23)oc1C	4.3	31.0	.	-0.4
Cc1ccc(Oc2nc3c(c(=O)n(C)c(=O)n3C)n2C)cc1C	-2.1	.	22.6	.
CS(=O)(=O)N1[C@@H]2c3ccc(-c4ccc(F)cc4)c(=O)n3C[C@H]1[C@H](CO)[C@H]2C(=O)N1CCOCC1	.	-0.8	.	-0.5
COC(=O)c1ccccc1COn1c(=O)c(C)[n+]([O-])c2ccccc21	.	-2.3	5.9	104.8*
CCCNC(=O)C[C@@H]1CC[C@@H]2[C@H](COC[C@@H](O)CN2C(=O)Nc2cccc(Cl)c2)O1	.	9.4	.	-4.0
Cc1cc(-c2nnc3n2N=C(c2ccccc2Br)CS3)n[nH]1	-0.8	.	-12.4	.
Nc1ccc(N=Nc2ccccc2)cc1[N+](=O)[O-]	-3.8	62.2*	40.9	0.6
Cc1cccc(NC(=O)Nc2ccc3c(c2)N(C)C(=O)CS3)n1	7.4	48.6*	90.6*	16.3
O=c1c2ccccc2oc2ccc(-c3ccc4[nH]ccc4c3)cc12	-3.1	33.8	112.6*	12.4
NC(=N\N=Cc1ccccc1)/C(N)=N/N=Cc1ccccc1	-3.9	49.7*	.	5.6
